The structures appear in SMILES notation. The source made the active and inactive calls. Rule for the calls: active = hit-call score of the fitted dose curve at least 0.9, where 1 is the maximum; inactive = score below 0.9.

The nature of test [1]: ATG_E_Box_CIS: Attagene CIS-FACTORIAL HepG2 Assay for human Enhancer Box (E-box) (AID 2282936). Particulars: HepG2 E-box cis-reporter transcription, actives raise or lower the signal. The gist of the method:
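DMSO served as negative control and baseline for bidirectional fitting. Human hepatoma HepG2 cells, transiently transfected with cis-reporter constructs, were dosed 24 h; reporter mRNA read by RT-PCR and capillary electrophoresis.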

Test [2] in a line: ATG_M_61_CIS: Attagene CIS-FACTORIAL HepG2 Assay for M61 Transcription Factor (Internal Marker) (AID 2282937). The note with it: HepG2 Attagene CIS-FACTORIAL M61 internal marker reporter; actives raise or lower the signal. The gist of the method: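 HepG2 cells transiently transfected with multiplexed cis-promoter reporter units reporting endogenous transcription factor activity, measured 24 h after dosing. Reporter mRNA quantified by RT-PCR and capillary electrophoresis; bidirectional fit against DMSO baseline.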

A short description of test [3]: ATG_EGR_CIS: Attagene CIS-FACTORIAL HepG2 Assay for human Early Growth Response 1 (EGR1) (AID 2282938). Particulars: HepG2 Attagene CIS-FACTORIAL EGR reporter mRNA; actives raise or lower the signal. The method, boiled down:
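HepG2 cells transiently transfected with cis-element-driven multiplexed reporter units, dosed for 24 h. EGR1-element reporter mRNA quantified by RT-PCR, 6-FAM labelling, HpaI digestion and capillary electrophoresis; bidirectional fit versus DMSO.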

The nature of test [4]: ATG_M_19_CIS: Attagene CIS-FACTORIAL HepG2 Assay for M19 Transcription Factor (Internal Marker) (AID 2282939). Particulars: HepG2 Attagene CIS-FACTORIAL M19 internal marker reporter; actives raise or lower the signal. The method, boiled down: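 Chemical-treated HepG2 (24 h) with MRTU constructs; reporter transcripts detected by fluorescent RT-PCR fragment analysis on capillary electrophoresis. Internal background marker, DMSO as baseline.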

Test [5] can be described thus: ATG_ERE_CIS: Attagene CIS-FACTORIAL HepG2 Assay for Estrogen Response Element (ERE) (AID 2282940). Particulars: HepG2 ERE cis-reporter, Attagene RNA transcript; actives raise or lower the signal. The method, boiled down: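 Human liver cells (HepG2) bearing transiently transfected, promoter-regulated reporter units were exposed 24 h. Reporter mRNA induction was detected by capillary electrophoresis of labelled RT-PCR products and fitted bidirectionally to DMSO.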

The nature of test [6]: ATG_Ets_CIS: Attagene CIS-FACTORIAL HepG2 Assay for human Erythroblast Transformation Specific (ETS) (AID 2282941). Particulars: HepG2 ETS cis-reporter transcription, actives raise or lower the signal. The method, boiled down:
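Human HepG2 hepatoma cells were transiently transfected with promoter-driven reporter constructs and treated for 24 hours. Reporter transcripts were quantified by RT-PCR with fluorescent primer extension; bidirectional curve fitting used DMSO as reference.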

Test [7] concerns the target Hepatocyte nuclear factor 3-beta (Homo sapiens) (UniProt Q9Y261). The test can be described thus: ATG_FoxA2_CIS: Attagene CIS-FACTORIAL HepG2 Assay for human Forkhead box A2 (FOXA2) (AID 2282942). The note with it: HepG2 cis-reporter transcription factor activity, 24 h; actives raise or lower the signal. The method, boiled down:
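HepG2 transiently transfected with a multiplexed cis-promoter reporter library read endogenous FOXA2 activity. After 24 h compound exposure, reporter mRNA was quantified by RT-PCR, HpaI digestion and capillary electrophoresis. Bidirectional fit against DMSO.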

The nature of test [8]: ATG_GATA_CIS: Attagene CIS-FACTORIAL HepG2 Assay for human GATA Binding Protein (AID 2282944). Particulars: HepG2 GATA cis-element reporter, Attagene multiplex mRNA; actives raise or lower the signal. The method, boiled down: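 Transfected cis-reporter HepG2 cells were treated with chemicals for 24 hours. Total RNA was then converted to cDNA, amplified with reporter-specific primers and analysed by fluorescent capillary electrophoresis, using DMSO-treated wells as baseline.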

Test [9] can be described thus: ATG_GLI_CIS: Attagene CIS-FACTORIAL HepG2 Assay for human Zinc Finger Protein GLI1 (AID 2282945). The note with it: HepG2, Attagene cis-factorial reporter mRNA, GLI element; actives raise or lower the signal. The method, boiled down:
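Bidirectional curve fits relative to DMSO, using reporter mRNA levels from RT-PCR plus capillary electrophoresis. Cells were HepG2 transiently carrying cis-regulated reporter constructs, harvested 24 h after dosing.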

Test [10] can be described thus: ATG_ISRE_CIS: Attagene CIS-FACTORIAL HepG2 Assay for human Interferon Regulatory Factor 1 (IRF1) binding to an Interferon-Stimulated Response Element (ISRE) (AID 2282948). The note with it: HepG2 ISRE cis-reporter (Attagene), mRNA transcription readout; actives raise or lower the signal. The gist of the method:
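Cell-based cis-reporter assay; HepG2; 24 h exposure; reporter mRNA by RT-PCR plus capillary electrophoresis fluorescence; activity in either direction scored relative to DMSO.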

The nature of test [11]: ATG_M_32_CIS: Attagene CIS-FACTORIAL HepG2 Assay for M32 Transcription Factor (Internal Marker) (AID 2282949).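 Note: background control marker of the multiplexed CIS panel rather than a real target.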 The note with it: HepG2 Attagene cis-factorial M32 reporter, mRNA; actives raise or lower the signal. The gist of the method: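 Following 24 h chemical exposure of HepG2 cells transiently expressing cis-promoter reporter constructs, reporter transcript levels were determined by RT-PCR with fluorescent labelling and capillary electrophoresis, then fitted bidirectionally against DMSO.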

Test [12] can be described thus: ATG_M_06_CIS: Attagene CIS-FACTORIAL HepG2 Assay for M06 Transcription Factor (Internal Marker) (AID 2282950). Particulars: HepG2 Attagene CIS-FACTORIAL M06 internal marker reporter; actives raise or lower the signal. The gist of the method:
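Cells (HepG2, transiently carrying cis-driven reporter units) receive chemical for 24 h before RNA isolation. Reporter cDNA is PCR-amplified, FAM-labelled by primer extension, HpaI-digested and sized on a capillary analyser.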

In test [13] the target is Hypoxia-inducible factor 1-alpha (Homo sapiens) (UniProt Q16665). Put plainly: ATG_HIF1a_CIS: Attagene CIS-FACTORIAL HepG2 Assay for human Hypoxia Inducible Factor 1 (HIF1A) (AID 2282951). Particulars: HepG2 Attagene cis-factorial HIF1a reporter transcription; actives raise or lower the signal. The method, boiled down:
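HepG2 cells transiently transfected with multiple cis-regulated reporter transcription units measure endogenous transcription factor activity. After 24 h exposure, reporter mRNA is quantified by RT-PCR with 6-FAM labelling, HpaI digestion and capillary electrophoresis. Bidirectional fitting against DMSO.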

Test [14] concerns the target Hepatocyte nuclear factor 6 (Homo sapiens) (UniProt Q9UBC0). The test can be described thus: ATG_HNF6_CIS: Attagene CIS-FACTORIAL HepG2 Assay for human Hepatocyte Nuclear Factor 6 (HNF6) (AID 2282952). The note with it: HepG2 Attagene cis-factorial HNF6 reporter transcription; actives raise or lower the signal. The gist of the method: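 HepG2 cells transiently transfected with cis-element-driven multiplexed reporter units measuring endogenous transcription factor activity. After 24 h exposure, reporter mRNA quantified by RT-PCR, FAM-labelled fragments and capillary electrophoresis; bidirectional fitting versus DMSO.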

For test [15], the target named is Heat shock factor protein 1 (Homo sapiens) (UniProt Q00613). The test can be described thus: ATG_HSE_CIS: Attagene CIS-FACTORIAL HepG2 Assay for human Heat Shock Transcription Factor 1 (HSE) (AID 2282953). The note with it: HepG2 HSE cis-reporter, Attagene RNA transcription; actives raise or lower the signal. The method, boiled down:
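Liver-derived HepG2 cells carry transiently introduced multiple reporter units governed by cis promoters. Reporter RNA measured 24 h post-dose through reverse transcription, PCR amplification, fluorescent labelling and capillary electrophoresis, normalised to DMSO.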

Test [16] in a line: ATG_MRE_CIS: Attagene CIS-FACTORIAL HepG2 Assay for human Metal Responsive Element (MRE) (AID 2282954). Particulars: HepG2 MRE cis-reporter transcription, Attagene multiplex; actives raise or lower the signal. The gist of the method:
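After a 24 h chemical exposure, transiently transfected HepG2 cells yield RNA whose reporter sequences are amplified, FAM-labelled and sized by capillary electrophoresis. Curves are fitted bidirectionally relative to DMSO.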

Test [17] in a line: ATG_PBREM_CIS: Attagene CIS-FACTORIAL HepG2 Assay for human Phenobarbital-responsive Enhancer Module (PBREM) (AID 2282955). The note with it: HepG2 PBREM cis-reporter, Attagene multiplexed transcription; actives raise or lower the signal. The gist of the method:
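HepG2 cells transiently transfected with multiple cis-regulated reporter units measure endogenous transcription factor activity; 24 h compound exposure. Reporter mRNA quantified by RT-PCR, fluorescent labelling, HpaI digestion and capillary electrophoresis; bidirectional fit versus DMSO.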

A short description of test [18]: ATG_FoxO_CIS: Attagene CIS-FACTORIAL HepG2 Assay for human Forkhead box O (FoxO) (AID 2282943). The note with it: HepG2 Attagene cis-reporter, FoxO element, mRNA; actives raise or lower the signal. The method, boiled down:
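Endogenous transcription factor activity read from multiplexed cis-promoter reporter transcripts in transiently transfected HepG2, 24 h after dosing. Reporter RNA measured via RT-PCR plus capillary electrophoresis of FAM-labeled products; gain or loss relative to DMSO.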

In test [19] the target is Bile acid receptor (Homo sapiens) (UniProt Q96RI1). Put plainly: ATG_IR1_CIS: Attagene CIS-FACTORIAL HepG2 Assay for human Nuclear Receptor Subfamily 1 Group H Member 4 (NR1H4), IR1 submotif (AID 2282946). The note with it: IR1 reporter transcription, actives raise or lower the signal. The method, boiled down: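 Cells (human HepG2) carry transiently transfected cis-promoter reporter transcription units. Compounds are incubated 24 h, total RNA is reverse-transcribed and amplified, and labelled fragments are resolved by capillary electrophoresis. Curves use DMSO as baseline.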

A short description of test [20]: ATG_GRE_CIS: Attagene CIS-FACTORIAL HepG2 Assay for human Glucocorticoid Response Elements (GRE) (AID 2282947). Particulars: HepG2 GRE cis-reporter, Attagene multiplex mRNA; actives raise or lower the signal. The method, boiled down:
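Assay uses human hepatoma HepG2 cells transfected with cis-promoter reporter units, exposed 24 h. mRNA from reporters detected by RT-PCR plus capillary electrophoresis; DMSO serves as negative control and baseline.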

Sequence of Hepatocyte nuclear factor 6 (Homo sapiens) (Q9UBC0 whole entry, looked up, the tested form may be a part): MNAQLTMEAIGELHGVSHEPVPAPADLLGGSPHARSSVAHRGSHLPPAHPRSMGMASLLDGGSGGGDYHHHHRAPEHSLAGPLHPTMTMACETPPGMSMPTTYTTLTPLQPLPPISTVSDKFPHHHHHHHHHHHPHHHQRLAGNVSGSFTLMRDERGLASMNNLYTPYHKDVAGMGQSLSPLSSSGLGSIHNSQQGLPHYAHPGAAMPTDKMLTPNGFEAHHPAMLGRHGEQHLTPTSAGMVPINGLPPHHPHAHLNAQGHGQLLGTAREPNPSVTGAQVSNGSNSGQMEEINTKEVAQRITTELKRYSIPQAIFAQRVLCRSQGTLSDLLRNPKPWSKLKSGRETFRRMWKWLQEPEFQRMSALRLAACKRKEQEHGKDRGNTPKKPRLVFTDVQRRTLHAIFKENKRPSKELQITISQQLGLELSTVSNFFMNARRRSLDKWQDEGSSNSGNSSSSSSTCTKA
Sequence of Hepatocyte nuclear factor 3-beta (Homo sapiens) (Q9Y261 whole entry, looked up): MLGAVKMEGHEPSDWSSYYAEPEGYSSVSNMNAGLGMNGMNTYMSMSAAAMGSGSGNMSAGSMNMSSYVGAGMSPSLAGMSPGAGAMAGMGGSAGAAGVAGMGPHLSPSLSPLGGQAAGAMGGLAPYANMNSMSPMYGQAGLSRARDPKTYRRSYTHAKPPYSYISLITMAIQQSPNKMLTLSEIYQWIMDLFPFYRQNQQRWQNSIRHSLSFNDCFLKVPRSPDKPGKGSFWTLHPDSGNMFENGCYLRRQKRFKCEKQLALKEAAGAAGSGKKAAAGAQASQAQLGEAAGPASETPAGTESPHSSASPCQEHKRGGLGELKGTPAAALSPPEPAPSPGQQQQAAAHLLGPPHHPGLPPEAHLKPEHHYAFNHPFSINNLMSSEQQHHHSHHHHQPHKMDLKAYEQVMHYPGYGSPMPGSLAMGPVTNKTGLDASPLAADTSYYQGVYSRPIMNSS
Sequence of Heat shock factor protein 1 (Homo sapiens) (Q00613 whole entry, looked up): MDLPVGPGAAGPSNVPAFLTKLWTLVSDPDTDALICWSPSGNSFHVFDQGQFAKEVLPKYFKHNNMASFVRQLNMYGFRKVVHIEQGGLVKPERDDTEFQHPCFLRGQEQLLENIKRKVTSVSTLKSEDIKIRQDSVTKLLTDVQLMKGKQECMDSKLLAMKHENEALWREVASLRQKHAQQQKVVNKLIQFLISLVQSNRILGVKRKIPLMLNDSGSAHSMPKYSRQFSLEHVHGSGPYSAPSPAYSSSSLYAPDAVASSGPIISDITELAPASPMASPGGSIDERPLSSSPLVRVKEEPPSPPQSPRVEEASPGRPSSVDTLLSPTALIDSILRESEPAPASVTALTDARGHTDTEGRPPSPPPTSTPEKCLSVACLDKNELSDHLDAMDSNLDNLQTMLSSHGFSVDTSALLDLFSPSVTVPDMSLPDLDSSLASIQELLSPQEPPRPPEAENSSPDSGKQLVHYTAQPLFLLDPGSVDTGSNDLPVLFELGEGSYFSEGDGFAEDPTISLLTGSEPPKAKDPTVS
Sequence of Hypoxia-inducible factor 1-alpha (Homo sapiens) (Q16665 whole entry, looked up): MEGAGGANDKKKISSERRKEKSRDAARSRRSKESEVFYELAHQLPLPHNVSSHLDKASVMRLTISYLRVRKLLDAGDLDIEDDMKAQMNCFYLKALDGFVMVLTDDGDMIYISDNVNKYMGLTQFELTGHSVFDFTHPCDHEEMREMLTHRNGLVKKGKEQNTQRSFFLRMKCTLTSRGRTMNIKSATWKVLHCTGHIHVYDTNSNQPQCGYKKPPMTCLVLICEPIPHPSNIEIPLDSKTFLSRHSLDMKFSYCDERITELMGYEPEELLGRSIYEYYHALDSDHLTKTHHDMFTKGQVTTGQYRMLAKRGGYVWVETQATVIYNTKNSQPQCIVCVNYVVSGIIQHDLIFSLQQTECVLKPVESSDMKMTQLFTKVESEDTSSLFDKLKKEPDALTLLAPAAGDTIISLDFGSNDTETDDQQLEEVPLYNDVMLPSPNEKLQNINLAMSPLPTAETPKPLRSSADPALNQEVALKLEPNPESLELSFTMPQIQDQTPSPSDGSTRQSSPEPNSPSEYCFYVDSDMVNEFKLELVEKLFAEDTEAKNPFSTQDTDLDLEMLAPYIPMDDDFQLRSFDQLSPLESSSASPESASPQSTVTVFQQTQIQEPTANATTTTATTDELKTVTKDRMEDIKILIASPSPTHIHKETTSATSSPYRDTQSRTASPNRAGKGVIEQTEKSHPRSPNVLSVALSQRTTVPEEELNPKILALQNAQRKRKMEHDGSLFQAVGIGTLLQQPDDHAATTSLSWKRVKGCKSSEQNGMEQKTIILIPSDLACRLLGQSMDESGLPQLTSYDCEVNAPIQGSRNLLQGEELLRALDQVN
Sequence of Bile acid receptor (Homo sapiens) (Q96RI1 whole entry, looked up, the tested form may be a part): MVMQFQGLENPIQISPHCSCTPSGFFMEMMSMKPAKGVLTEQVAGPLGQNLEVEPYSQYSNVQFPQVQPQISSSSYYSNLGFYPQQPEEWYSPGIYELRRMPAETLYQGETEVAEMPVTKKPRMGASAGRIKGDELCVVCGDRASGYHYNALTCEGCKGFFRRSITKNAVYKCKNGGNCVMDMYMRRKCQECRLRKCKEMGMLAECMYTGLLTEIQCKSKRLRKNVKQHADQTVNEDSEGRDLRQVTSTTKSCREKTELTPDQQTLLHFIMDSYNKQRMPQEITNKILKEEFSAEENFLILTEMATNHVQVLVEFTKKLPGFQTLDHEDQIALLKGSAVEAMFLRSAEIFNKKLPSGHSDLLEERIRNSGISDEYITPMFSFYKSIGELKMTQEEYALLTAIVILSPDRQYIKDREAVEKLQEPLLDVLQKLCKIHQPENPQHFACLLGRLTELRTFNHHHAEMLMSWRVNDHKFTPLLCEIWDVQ

In the case of `CCCCC/C=C\C/C=C\CCCCCCCC(=O)OC`, the result in test [1], in [2], in [4], in [5], in test [6] and in test [7] was inactive. Also, the result in [8], in [11], in test [12], in test [13], in [14] and in test [16] was inactive. Besides, the outcome in [17] was inactive. Also, the half-maximal activity concentration (AC50) (as a rule, the midpoint of the concentration-response curve, whichever way the signal moves) is 100 µM (active) in test [3], 162 µM (active) in test [9], 80.7 µM (active) in test [10] and 153 µM (active) in test [15].

Take `CCOc1ccc(N)c([N+](=O)[O-])c1`: the outcome in [1], in test [2], in [3], in [4], in test [5] and in test [6] was inactive. Besides, the compound was called inactive in test [7], in [9], in test [10], in [11], in test [12] and in test [13]. The call in test [14], in test [15], in test [16] and in test [17] was inactive.

On to `C=C(C)[C@H]1CC=C(C)CC1`, for which the result in test [1], in [2], in test [3], in test [4], in [5] and in [6] was inactive. Moreover, the result in test [18], in test [8], in test [10], in test [11], in [12] and in test [13] was inactive. Also, the call in test [14], in test [15], in [16] and in test [17] was inactive.

For the compound `CC1=CC[C@H]2C[C@@H]1C2(C)C`, the outcome in test [1], in test [2], in [3], in test [4], in test [5] and in [6] was inactive. The compound was classed as inactive in test [18], in [8], in [9], in test [10], in [11] and in test [12]. Further, the compound was called inactive in test [13], in test [14], in [15] and in test [16].

For `Cc1c(C)c([N+](=O)[O-])c(C(C)(C)C)c([N+](=O)[O-])c1C`, the result in test [1], in [2], in test [3], in test [4], in [5] and in [6] was inactive. For the same compound, the result in test [7], in test [8], in test [9], in test [10], in [11] and in test [12] was inactive. The call in test [13], in test [14], in test [15], in [16] and in test [17] was inactive.

Regarding `CCCCCCCCCCCCCCCC[N+](C)(C)CC`, the values for the AC50 in test [1], in test [10] and in [16] were 13.5 µM (active), 9.27 µM (active) and 8.94 µM (active), respectively. In addition, the compound was classed as inactive in test [2], in [3], in [4], in test [5], in [6] and in test [7]. Also, the compound was classed as inactive in test [19], in test [20], in test [11], in test [12], in [13] and in test [14].

On to `O=C1c2cccc(O)c2C(=O)c2c(O)cc(CO)cc21`, for which the AC50 was 2.41 µM (active) in test [1], 4.22 µM (active) in test [5] and 24 µM (active) in test [13]. For the same compound, the outcome in test [2], in [3], in test [4], in test [6], in [18] and in [8] was inactive. Further, the call in [9], in test [19], in [20], in test [10], in test [12] and in test [14] was inactive. In addition, the compound was classed as inactive in test [16] and in [17].

As for `CN(C)c1ccc(N=Nc2ccccc2C(=O)O)cc1`, the AC50 was 15.6 µM (active) in test [1]; 47.4 µM (active) in test [3]; 66.9 µM (active) in test [18]; 58.1 µM (active) in test [10]; 17.9 µM (active) in test [13]; 43.9 µM (active) in test [16]. The result in test [2], in test [4], in test [5], in test [6], in test [8] and in test [9] was inactive. The call in test [20], in test [12], in test [14] and in test [17] was inactive.

For the origin of these results see PubChem BioAssay (EPA / NIEHS).
